# Measured values published in the supplement of paper PMC10849652.
# About 7,900 targets were measured; listed, in parts, are those with a hit and a random draw of the rest. About 0.6% of all pairs of compound and target were hits.
# Compound: C1=CC=C(C=C1)C2=NC(=C(N2)C3=CC=NC=C3)C4=CC(=C(C=C4)Cl)O
# Test: log2 fold change, soluble protein after heating vs DMSO (PISA); higher = thermal stabilisation; K562 cells, 10 uM, 30 min; active = over 0.2 and 3.5 SD of the protein, either way, in both replicates (recomputed)
# Procedure, shortened: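 Quantification of soluble protein used TMTpro 16plex LC-MS/MS, with channel sums equalised. Samples were the supernatant after 21,000xg for 90 min of pooled aliquots from K562 cells (2×10^6 cells/mL) treated with 10 μM compound for 30 min, heated for 3 min over 48°C-58°C, and extracted in PBS with 0.5% NP-40 at 4°C. Values, from duplicates, describe thermal stability against control samples on a log2 fold-change scale.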
# Sequence of UniProt P55084 (P55084 whole entry, looked up): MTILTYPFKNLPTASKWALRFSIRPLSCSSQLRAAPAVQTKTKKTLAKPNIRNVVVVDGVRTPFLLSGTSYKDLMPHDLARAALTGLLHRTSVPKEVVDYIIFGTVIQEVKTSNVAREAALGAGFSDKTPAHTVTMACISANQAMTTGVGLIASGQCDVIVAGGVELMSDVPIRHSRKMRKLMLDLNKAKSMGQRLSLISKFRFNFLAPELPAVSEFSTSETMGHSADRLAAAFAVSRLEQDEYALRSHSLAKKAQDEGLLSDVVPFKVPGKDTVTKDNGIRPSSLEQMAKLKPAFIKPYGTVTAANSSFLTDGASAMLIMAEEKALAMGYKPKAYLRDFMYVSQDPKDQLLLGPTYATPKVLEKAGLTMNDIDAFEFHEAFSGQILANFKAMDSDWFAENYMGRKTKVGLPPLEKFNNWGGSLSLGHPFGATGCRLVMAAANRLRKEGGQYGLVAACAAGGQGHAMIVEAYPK
# Sequence of UniProt Q9NZC3 (Q9NZC3 whole entry, looked up): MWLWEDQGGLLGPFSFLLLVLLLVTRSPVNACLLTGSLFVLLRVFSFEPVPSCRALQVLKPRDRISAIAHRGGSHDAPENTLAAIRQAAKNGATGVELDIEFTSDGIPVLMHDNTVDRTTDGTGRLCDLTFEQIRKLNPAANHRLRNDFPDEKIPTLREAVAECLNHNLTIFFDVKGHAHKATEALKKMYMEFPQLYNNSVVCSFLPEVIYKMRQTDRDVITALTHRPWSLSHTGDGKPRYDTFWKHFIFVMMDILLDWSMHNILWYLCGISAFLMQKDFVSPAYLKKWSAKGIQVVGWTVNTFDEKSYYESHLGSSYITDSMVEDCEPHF
# Sequence of UniProt Q00688 (Q00688 whole entry, looked up): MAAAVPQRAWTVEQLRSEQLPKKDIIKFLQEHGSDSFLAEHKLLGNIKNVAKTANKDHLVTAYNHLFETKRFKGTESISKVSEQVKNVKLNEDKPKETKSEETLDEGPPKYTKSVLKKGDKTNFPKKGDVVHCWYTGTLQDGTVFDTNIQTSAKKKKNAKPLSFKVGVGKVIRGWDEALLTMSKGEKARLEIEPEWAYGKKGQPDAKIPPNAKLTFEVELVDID
# Sequence of UniProt P36969 (P36969 whole entry, looked up): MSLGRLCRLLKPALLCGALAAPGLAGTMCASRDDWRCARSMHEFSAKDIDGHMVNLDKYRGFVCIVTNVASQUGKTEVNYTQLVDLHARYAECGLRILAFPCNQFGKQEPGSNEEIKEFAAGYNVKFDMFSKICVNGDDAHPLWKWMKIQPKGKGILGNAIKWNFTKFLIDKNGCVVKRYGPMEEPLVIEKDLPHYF
# Sequence of UniProt P50213 (P50213 whole entry, looked up): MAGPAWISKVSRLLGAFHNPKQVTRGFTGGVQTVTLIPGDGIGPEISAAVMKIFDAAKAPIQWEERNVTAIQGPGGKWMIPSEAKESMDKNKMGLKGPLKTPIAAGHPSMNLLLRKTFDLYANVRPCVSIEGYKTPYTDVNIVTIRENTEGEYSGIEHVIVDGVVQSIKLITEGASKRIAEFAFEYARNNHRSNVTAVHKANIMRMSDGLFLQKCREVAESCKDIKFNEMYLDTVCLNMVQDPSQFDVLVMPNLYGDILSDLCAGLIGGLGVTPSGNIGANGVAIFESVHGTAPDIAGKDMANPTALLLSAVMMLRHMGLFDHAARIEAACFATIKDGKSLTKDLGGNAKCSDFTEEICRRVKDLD
# Sequence of UniProt Q9H4A6 (Q9H4A6 whole entry, looked up): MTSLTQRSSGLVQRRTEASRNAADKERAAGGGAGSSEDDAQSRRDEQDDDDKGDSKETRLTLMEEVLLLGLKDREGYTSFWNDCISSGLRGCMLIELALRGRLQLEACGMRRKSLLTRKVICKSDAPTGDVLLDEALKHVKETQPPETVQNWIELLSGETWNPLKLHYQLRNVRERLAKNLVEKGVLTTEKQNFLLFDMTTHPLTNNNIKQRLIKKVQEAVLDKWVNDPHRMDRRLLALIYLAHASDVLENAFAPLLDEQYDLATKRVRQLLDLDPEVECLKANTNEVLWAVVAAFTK
# Sequence of UniProt Q8WUI4 (Q8WUI4 whole entry, looked up): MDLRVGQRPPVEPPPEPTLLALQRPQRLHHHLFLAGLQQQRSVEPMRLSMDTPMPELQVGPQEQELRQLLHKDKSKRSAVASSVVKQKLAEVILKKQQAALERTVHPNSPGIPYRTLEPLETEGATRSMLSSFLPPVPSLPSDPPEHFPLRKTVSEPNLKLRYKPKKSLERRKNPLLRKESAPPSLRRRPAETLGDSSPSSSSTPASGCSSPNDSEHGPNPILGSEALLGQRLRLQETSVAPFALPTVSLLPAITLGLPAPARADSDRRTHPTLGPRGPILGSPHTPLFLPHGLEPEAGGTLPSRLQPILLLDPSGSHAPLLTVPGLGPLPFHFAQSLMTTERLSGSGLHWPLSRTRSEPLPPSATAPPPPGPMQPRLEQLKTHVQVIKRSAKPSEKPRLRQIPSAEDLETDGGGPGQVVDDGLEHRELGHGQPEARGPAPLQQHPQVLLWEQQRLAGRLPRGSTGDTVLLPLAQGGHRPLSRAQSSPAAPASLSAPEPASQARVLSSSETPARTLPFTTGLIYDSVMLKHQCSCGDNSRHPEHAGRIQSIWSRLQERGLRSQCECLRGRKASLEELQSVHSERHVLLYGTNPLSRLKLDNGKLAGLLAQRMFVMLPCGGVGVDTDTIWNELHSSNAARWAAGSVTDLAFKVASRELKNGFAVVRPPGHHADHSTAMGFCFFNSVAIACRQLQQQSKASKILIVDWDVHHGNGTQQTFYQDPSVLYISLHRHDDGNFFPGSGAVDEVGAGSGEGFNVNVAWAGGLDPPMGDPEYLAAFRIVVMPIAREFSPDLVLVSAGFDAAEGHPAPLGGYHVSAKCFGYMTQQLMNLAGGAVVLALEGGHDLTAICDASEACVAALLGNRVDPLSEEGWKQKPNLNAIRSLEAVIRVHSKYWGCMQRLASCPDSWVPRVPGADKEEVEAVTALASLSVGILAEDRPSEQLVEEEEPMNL
# Sequence of UniProt O60725 (O60725 whole entry, looked up): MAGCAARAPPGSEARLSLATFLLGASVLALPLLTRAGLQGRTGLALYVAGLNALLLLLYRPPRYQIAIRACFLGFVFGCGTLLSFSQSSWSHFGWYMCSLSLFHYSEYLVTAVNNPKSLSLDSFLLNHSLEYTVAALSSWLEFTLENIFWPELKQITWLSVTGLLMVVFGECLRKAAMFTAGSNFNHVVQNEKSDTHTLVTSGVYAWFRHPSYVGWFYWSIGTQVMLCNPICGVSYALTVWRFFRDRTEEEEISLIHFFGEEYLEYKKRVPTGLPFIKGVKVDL
# Sequence of UniProt Q96HJ9 (Q96HJ9 whole entry, looked up): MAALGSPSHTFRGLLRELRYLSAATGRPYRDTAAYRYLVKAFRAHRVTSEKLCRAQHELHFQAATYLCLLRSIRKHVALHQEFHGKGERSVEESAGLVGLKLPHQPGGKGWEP
# Sequence of UniProt Q53FT3 (Q53FT3 whole entry, looked up): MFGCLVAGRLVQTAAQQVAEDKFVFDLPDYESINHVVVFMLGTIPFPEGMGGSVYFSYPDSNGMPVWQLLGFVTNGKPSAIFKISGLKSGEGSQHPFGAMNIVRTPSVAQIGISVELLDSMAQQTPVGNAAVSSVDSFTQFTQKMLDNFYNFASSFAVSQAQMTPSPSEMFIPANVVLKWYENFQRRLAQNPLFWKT
# Sequence of UniProt Q10471 (Q10471 whole entry, looked up): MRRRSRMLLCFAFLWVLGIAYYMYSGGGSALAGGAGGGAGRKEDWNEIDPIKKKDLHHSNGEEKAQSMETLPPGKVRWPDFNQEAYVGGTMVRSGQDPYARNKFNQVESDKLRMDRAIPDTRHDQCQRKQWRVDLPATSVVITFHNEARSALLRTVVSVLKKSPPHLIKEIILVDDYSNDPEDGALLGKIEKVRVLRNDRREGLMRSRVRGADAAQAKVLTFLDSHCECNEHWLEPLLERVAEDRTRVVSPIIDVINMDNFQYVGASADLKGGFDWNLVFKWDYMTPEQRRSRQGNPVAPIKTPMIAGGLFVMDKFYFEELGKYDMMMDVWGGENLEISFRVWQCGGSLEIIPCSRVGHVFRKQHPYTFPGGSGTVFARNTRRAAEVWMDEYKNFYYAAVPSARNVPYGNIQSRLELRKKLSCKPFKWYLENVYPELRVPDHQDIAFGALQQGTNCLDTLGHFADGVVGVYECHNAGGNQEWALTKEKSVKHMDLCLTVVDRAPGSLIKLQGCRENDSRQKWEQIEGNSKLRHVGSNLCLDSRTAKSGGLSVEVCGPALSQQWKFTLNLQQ
# Sequence of UniProt P02008 (P02008 whole entry, looked up): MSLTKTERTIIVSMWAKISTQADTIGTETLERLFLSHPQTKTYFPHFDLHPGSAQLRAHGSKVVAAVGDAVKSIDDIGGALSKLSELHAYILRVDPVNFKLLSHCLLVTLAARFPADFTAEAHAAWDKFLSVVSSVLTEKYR
# Sequence of UniProt P06865 (P06865 whole entry, looked up): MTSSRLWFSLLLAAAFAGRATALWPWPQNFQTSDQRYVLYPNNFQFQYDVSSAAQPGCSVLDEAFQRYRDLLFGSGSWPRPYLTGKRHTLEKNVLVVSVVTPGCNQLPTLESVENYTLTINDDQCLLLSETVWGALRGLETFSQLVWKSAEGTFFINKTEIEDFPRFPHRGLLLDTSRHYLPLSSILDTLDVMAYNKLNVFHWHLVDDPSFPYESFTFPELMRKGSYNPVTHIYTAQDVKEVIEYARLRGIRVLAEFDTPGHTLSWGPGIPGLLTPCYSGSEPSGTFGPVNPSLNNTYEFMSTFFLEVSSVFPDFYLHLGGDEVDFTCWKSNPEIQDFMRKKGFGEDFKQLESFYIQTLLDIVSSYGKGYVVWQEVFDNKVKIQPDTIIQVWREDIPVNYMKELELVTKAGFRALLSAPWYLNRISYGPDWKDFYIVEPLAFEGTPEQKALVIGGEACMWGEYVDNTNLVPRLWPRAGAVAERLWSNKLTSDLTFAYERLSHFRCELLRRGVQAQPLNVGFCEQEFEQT
row,Target,log2 fold change
1,FKBP3 (UniProt Q00688),-0.028 (inactive)
2,GPX4 (UniProt P36969),0.142 (inactive)
3,HEXA (UniProt P06865),-0.003 (inactive)
4,HECTD1 (UniProt Q9ULT8),-0.038 (inactive)
5,GLUD2 (UniProt P49448),0.03 (inactive)
6,GBF1 (UniProt Q92538),-0.036 (inactive)
7,HIKESHI (UniProt Q53FT3),-0.002 (inactive)
8,HBZ (UniProt P02008),0.118 (inactive)
9,HIP1 (UniProt O00291),0.011 (inactive)
10,HADHB (UniProt P55084),0.04 (inactive)
11,GTPBP6 (UniProt O43824),-0.036 (inactive)
12,GOLPH3 (UniProt Q9H4A6),0.051 (inactive)
13,GSTO1 (UniProt P78417),0.095 (inactive)
14,GYG1 (UniProt P46976),-0.109 (inactive)
15,ICMT (UniProt O60725),0.122 (inactive)
16,FANCD2 isoform 1 (UniProt Q9BXW9),0 (inactive)
17,GMEB1 (UniProt Q9Y692),-0.027 (inactive)

row,Target,log2 fold change
1,GALNT2 (UniProt Q10471),0.028 (inactive)
2,GCC2 (UniProt Q8IWJ2),-0.032 (inactive)
3,HAX1 (UniProt O00165),0.06 (inactive)
4,GGT7 (UniProt Q9UJ14),-0.018 (inactive)
5,HDAC7 isoform 5 (UniProt Q8WUI4),-0.037 (inactive)
6,HSPA8 (UniProt E9PK54),-0.211 (inactive)
7,HIST2H3A (UniProt Q71DI3),0.047 (inactive)
8,FLNA (UniProt P21333),0.013 (inactive)
9,H2AFX (UniProt P16104),-0.087 (inactive)
10,GTF2A1 (UniProt P52655),-0.021 (inactive)
11,GATA1 (UniProt P15976),-0.021 (inactive)
12,GALNT1 (UniProt Q10472),0.06 (inactive)
13,FMC1 (UniProt Q96HJ9),0.319 (active)
14,GDE1 (UniProt Q9NZC3),-0.029 (inactive)
15,IDH3A (UniProt P50213),-0.03 (inactive)
16,FARS2 (UniProt O95363),0.014 (inactive)
17,FYB1 isoform 3 (UniProt O15117),0.014 (inactive)
